Test results as given in PubChem BioAssay (NCATS).
Values joined by “and” are separate entries in the source; they are usually repeats but may differ in a detail not shown here. Equal values may be shown once. Inconclusive results are not listed. Where a call stands in place of a potency, no number is given. Active and inactive are the calls of the source. Unless noted, the call rests on the fitted dose curve; in most records, active means well fitted curve in the direction sought with a large enough effect; inconclusive means small, poorly fitted or top-dose-only effect, or another doubt; inactive means no such curve, though single readings can be large; an effect the other way counts as inactive or inconclusive.

Experiments:
[1] = NCATS anti-infectives library activity on HEK293 viability as a counter-qHTS vs the C. elegans viability qHTS (AID 1745854);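 further: HEK293 cells exposed to compounds for 24 hr before the viability read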
How it was run: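 Cytotoxicity in human HEK293 cells is measured by ATP-dependent CellTiter-Glo luminescence following a 24 hr incubation with titrated library compounds at 37C. Top final concentration is 41.7 uM.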

[2] = NCATS anti-infectives library activity on the primary C. elegans qHTS viability assay (AID 1745855; calls by dose curve)
How it was run: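 Viability is taken from GFP fluorescence of PE254-GFP-FLuc C. elegans imaged by laser cytometry over 7 days. Ten L1 worms per well grow at 21 °C on TOP10 E. coli capsules with titrated compound; levamisole marks toxicity.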

[3] = target: Glutathione peroxidase 1 (Homo sapiens) (UniProt P07203); assay: Primary qHTS Assay for Inhibitors of Recombinant Selenoprotein Glutathione Peroxidase 1 (GPX1) (AID 1845191); further: nearly all actives have a fitted effect of over 65% in size
How it was run: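 GR-coupled assay: compounds preincubated 30 min at room temperature with GPX1, then reaction started with CHP; final 10 nM GPX1, 1 mM GSH, 0.5 mM CHP, 0.5 mM NADPH, 100 nM GR, 0.01% BSA, pH 7.5 Tris buffer. NADPH fluorescence (340/450 nm) read at 0 and 15 min.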

[4] = target: Phospholipid hydroperoxide glutathione peroxidase GPX4 (Homo sapiens) (UniProt P36969); assay: Primary qHTS Assay for Inhibitors of Recombinant Selenoprotein Glutathione Peroxidase 4 (GPX4) (AID 1845192); further: nearly all actives have a fitted effect of over 65% in size
How it was run: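 GR-coupled assay: recombinant GPX4 preincubated 30 min with compound at room temperature; final 200 nM GPX4, 1 mM GSH, 0.5 mM cumene hydroperoxide, 0.5 mM NADPH, 100 nM GR, 0.01% BSA, pH 7.5 Tris. NADPH fluorescence (340/450 nm) read at 0 and 15 min.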

[5] = target: Luciferin 4-monooxygenase (Photinus pyralis) (UniProt P08659); assay: Primary firefly luciferase (FLuc) qHTS assay for identification of artifact compounds. (AID 1845220); further: nearly all actives have a fitted effect of over 60% in size
How it was run: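 D-luciferin and ATP (10 uM each, final) in Tris acetate buffer pH 7.6 were incubated with compounds for 15 min at room temperature. The reaction was started with 10 nM Photinus pyralis luciferase and luminescence read after 5 min. Percent inhibition was fitted to a 4-parameter Hill equation.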

[6] = target: Catechol O-methyltransferase (Homo sapiens) (UniProt P21964); assay: Confirmatory Screen for Target Class Profiling of Small Molecule Inhibitors of Methyltransferases (AID 1745852; calls by dose curve; further: potency means the concentration at half of the fitted maximal effect); settings: MTase-Glo luminescence, SAH detection, recombinant enzyme; measured here: COMT max response; stronger effect = lower value
[7] = target: Guanidinoacetate N-methyltransferase (Homo sapiens) (UniProt Q14353); assay: as above; settings: MTase-Glo luminescence, SAH detection, recombinant enzyme; activity change, negative = inhibition: at 57.3 µM (top of the series)
[8] = target: Nicotinamide N-methyltransferase (Homo sapiens) (UniProt P40261); assay: as above; settings: MTase-Glo luminescence, SAH detection, recombinant enzyme; measured here: NNMT max response; stronger effect = lower value
[9] = target: Phenylethanolamine N-methyltransferase (Homo sapiens) (UniProt P11086); assay: as above; settings: MTase-Glo luminescence, SAH detection, recombinant enzyme; measured here: PNMT max response; stronger effect = lower value
[10] = target: Rap guanine nucleotide exchange factor 3 (Homo sapiens) (UniProt O95398); assay: Confirmatory qHTS for agonist of cAMP-regulated guanine nucleotide exchange factor 3 (EPAC1) (AID 1645881);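 further: EPAC1 catalysed release of BODIPY-GDP from Rap1B seen as fluorescence loss; nearly all actives have a fitted effect of over 75% in size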
[11] = target: Rap guanine nucleotide exchange factor 4 (Homo sapiens) (UniProt Q8WZA2); assay: Confirmatory qHTS for agonist of cAMP-regulated guanine nucleotide exchange factor 4 (EPAC2) (AID 1645884);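 further: nucleotide exchange releases bodipy-GDP from Rap1 and this lowers its fluorescence; nearly all actives have a fitted effect of over 65% in size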
[12] = target: Rap guanine nucleotide exchange factor 4 (Homo sapiens) (UniProt Q8WZA2); assay: Confirmatory qHTS for antagonist of cAMP-regulated guanine nucleotide exchange factor 4 (EPAC2) (AID 1645885); further: nearly all actives have a fitted effect of over 25% in size
[13] = target: Rap guanine nucleotide exchange factor 3 (Homo sapiens) (UniProt O95398); assay: Counterscreen qHTS for antagonist of cAMP-regulated guanine nucleotide exchange factor 3 (EPAC1) (AID 1645888);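 further: fluorescence loss as bound BODIPY-GDP is released from Rap1B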
How it was run: (§1)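 Rap1B–BODIPY-GDP (250 nM) with 50 uM GDP; compounds pin-transferred to 9.74 nM–152 uM final (activator) or from 7.32 nM upwards (inhibitor). Fluorescence Ex/Em 480/540 nm read at 5 and 30 min, then after adding cAMP or buffer, at room temperature.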

[14] = target: Rap guanine nucleotide exchange factor 3 (Homo sapiens) (UniProt O95398); assay: Counterscreen qHTS for agonist of cAMP-regulated guanine nucleotide exchange factor 3 (EPAC1) (AID 1645889); further: nearly all actives have a fitted effect of over 40% in size
How it was run: as §1

Sequence of Phenylethanolamine N-methyltransferase (Homo sapiens) (P11086 whole entry, looked up): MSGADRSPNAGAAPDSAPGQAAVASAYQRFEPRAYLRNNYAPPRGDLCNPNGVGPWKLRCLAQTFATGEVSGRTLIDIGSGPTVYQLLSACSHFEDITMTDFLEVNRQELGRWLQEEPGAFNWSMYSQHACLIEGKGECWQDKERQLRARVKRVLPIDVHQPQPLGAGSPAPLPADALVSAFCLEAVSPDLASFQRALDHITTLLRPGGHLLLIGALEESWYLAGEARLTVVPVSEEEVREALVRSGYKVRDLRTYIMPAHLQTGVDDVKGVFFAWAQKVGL
Sequence of Catechol O-methyltransferase (Homo sapiens) (P21964 whole entry, looked up): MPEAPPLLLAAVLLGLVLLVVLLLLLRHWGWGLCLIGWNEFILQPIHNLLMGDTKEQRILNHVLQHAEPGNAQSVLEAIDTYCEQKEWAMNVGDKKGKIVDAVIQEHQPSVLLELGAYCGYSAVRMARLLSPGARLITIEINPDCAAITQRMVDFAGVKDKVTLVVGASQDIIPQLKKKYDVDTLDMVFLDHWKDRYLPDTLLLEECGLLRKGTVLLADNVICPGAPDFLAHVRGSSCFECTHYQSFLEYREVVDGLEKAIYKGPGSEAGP
Sequence of Nicotinamide N-methyltransferase (Homo sapiens) (P40261 whole entry, looked up): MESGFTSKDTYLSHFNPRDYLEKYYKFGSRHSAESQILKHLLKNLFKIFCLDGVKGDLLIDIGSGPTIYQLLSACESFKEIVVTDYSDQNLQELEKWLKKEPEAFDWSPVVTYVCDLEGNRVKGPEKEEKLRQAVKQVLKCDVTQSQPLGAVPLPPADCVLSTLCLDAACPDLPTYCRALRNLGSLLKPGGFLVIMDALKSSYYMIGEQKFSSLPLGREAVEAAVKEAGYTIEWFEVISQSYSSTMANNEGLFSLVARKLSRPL
Sequence of Phospholipid hydroperoxide glutathione peroxidase GPX4 (Homo sapiens) (P36969 whole entry, looked up): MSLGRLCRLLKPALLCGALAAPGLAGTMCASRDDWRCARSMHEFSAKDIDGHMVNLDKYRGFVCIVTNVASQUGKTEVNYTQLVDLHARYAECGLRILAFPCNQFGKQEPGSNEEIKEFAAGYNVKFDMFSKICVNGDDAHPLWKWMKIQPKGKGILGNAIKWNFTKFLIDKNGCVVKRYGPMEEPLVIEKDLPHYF
Sequence of Glutathione peroxidase 1 (Homo sapiens) (P07203 whole entry, looked up): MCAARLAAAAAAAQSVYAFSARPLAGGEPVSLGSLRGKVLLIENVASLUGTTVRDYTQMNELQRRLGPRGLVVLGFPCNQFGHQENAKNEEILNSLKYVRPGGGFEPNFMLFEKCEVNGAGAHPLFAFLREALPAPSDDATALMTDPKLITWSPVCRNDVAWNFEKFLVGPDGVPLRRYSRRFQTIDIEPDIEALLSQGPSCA
Sequence of Rap guanine nucleotide exchange factor 3 (Homo sapiens) (O95398 whole entry, looked up): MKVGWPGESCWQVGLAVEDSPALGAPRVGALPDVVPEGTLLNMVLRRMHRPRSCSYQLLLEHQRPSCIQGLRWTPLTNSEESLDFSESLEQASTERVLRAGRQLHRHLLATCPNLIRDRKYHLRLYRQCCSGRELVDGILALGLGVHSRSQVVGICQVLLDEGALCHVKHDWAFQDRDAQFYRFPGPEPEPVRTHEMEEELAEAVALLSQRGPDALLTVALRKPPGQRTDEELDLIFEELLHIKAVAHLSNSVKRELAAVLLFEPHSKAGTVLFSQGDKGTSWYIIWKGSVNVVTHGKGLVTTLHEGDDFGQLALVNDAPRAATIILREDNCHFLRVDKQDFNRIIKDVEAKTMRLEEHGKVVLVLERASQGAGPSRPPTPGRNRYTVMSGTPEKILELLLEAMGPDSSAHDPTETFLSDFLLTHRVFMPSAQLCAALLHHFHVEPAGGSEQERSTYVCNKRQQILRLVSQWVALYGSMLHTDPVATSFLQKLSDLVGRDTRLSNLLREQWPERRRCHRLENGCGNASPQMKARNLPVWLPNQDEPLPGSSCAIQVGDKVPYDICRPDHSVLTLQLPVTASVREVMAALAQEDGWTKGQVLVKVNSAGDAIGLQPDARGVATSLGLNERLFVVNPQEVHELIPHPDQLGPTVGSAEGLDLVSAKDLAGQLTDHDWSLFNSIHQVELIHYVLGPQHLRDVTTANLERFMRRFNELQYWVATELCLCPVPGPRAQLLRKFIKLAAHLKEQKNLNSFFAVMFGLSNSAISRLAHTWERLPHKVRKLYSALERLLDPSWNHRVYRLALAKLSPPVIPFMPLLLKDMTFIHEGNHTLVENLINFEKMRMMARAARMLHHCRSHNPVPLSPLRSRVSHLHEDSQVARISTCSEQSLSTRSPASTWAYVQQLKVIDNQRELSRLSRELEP
Sequence of Rap guanine nucleotide exchange factor 4 (Homo sapiens) (Q8WZA2 whole entry, looked up): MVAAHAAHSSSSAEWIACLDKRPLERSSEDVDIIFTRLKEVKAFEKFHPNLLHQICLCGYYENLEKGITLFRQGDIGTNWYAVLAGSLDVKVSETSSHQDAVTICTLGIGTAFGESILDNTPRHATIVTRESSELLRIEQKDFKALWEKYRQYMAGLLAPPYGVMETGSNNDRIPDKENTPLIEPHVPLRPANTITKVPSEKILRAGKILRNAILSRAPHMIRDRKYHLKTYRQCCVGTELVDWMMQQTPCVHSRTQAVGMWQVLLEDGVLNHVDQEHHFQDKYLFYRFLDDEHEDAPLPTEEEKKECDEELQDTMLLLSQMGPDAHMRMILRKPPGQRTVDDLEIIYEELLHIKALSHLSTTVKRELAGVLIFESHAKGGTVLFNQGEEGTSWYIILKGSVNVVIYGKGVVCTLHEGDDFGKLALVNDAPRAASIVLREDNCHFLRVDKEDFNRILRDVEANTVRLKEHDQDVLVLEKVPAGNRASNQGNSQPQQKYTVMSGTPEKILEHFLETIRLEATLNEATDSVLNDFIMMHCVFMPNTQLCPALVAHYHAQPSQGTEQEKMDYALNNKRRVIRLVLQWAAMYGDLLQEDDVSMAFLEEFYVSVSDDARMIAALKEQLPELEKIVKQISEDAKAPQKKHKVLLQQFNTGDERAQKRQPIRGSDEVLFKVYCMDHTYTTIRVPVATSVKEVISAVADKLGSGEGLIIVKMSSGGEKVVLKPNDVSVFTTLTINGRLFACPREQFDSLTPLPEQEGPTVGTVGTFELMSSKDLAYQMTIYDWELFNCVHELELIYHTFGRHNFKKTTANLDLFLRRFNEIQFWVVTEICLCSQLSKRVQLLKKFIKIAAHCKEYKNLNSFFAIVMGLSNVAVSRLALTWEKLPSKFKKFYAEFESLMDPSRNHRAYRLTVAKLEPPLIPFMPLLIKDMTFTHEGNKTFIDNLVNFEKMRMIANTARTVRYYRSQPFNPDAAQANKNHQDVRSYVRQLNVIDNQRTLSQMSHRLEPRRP

CCN1C[C@H](C)n2c(c(O)c3c(=O)n(Cc4ccc(F)c(Cl)c4)nc(C(=O)NC)c32)C1=O
outcome [1]: inactive
Potency [2]: inactive
Potency [3]: inactive
Potency [4]: inactive
Potency [5]: inactive

CN(C)CCCNC(=O)c1ccc(-c2cc(O)c3ncccc3c2)cc1
activity [6]: -84% and -99.6%
activity change, negative = inhibition [7]: 2.82% and 3.64%
activity [8]: -0.93% and -8.84%
activity [9]: -2.71% and -2.66%
Potency [2]: inactive
Potency [5]: inactive

CCOC(=O)c1c(CSc2ccccc2)n(C)c2cc(Br)c(O)c(CN(C)C)c12
outcome [1]: inactive

c1ccc(-c2oc3ncnc(NC[C@@H]4CCCO4)c3c2-c2ccccc2)cc1
activity [6]: -58.1%
Potency [7]: 24.1 µM (active)
activity [8]: -46.6%
activity [9]: -56.7%
Potency [3]: inactive
Potency [5]: inactive

CC(C)CNc1ccnc(NCc2csc(-c3ccccc3)n2)n1
activity [6]: -9.21%
activity change, negative = inhibition [7]: -8.39%
activity [8]: -34.7%
activity [9]: -20.3%
Potency [5]: inactive

Clc1ccc(C2(c3ccc(-c4cn[nH]c4)cc3)CCNCC2)cc1
activity [6]: 0.191%
activity change, negative = inhibition [7]: 0%
activity [8]: -22.3%
activity [9]: -4.19%
Potency [3]: inactive
Potency [4]: inactive
Potency [5]: inactive

NC(=O)c1nnn(Cc2cc(Cl)c(C(=O)c3ccc(Cl)cc3)c(Cl)c2)c1N
Potency [10]: inactive
activation [11]: 5.43% [at 17.1 µM, percent relative to cAMP agonist control] (inactive)
activity change, negative = inhibition [12]: -14.9% [at 12.7 µM] (inactive)
outcome [13]: inactive
outcome [14]: inactive

CN(C)CCN(Cc1ccc(Cl)cc1)c1ccccn1
outcome [1]: inactive

NS(=O)(=O)c1ccc(Nc2nc(OCC3CCCCC3)c3[nH]cnc3n2)cc1
activity [6]: -14.9%
activity change, negative = inhibition [7]: -2.65%
activity [8]: -73.9%
activity [9]: -14.7%
Potency [3]: inactive
Potency [5]: inactive

CNC(=O)[C@H](Cc1ccccc1)NC(=O)[C@H](CC(C)C)[C@H](CSc1cccs1)C(=O)NO
outcome [1]: inactive
Potency [3]: inactive
Potency [4]: inactive

c1cc(OCCN2CCCCC2)cc(-c2n[nH]c3ccc(-c4ncn[nH]4)cc23)c1
activity [6]: -3.59%
activity change, negative = inhibition [7]: 2.7%
activity [8]: -12.9%
activity [9]: -6.71%
Potency [3]: inactive
Potency [4]: inactive
Potency [5]: inactive
